High-throughput results deposited in PubChem BioAssay by National Center for Advancing Translational Sciences (NCATS).
Sampled rows, rich in hits. Any-hit rate of the full collection: about 6.5%.
VACV Venus inh – inhibitors of vaccinia virus (Venus reporter); Vaccinia virus Venus reporter expression, fluorescence; Potency, µM (doses to about 36.5 µM), hits mostly inhibitors; 330,000 compounds, 0.46% hits; AID 720580; calls by dose curve; tested in A549 cells; further: nearly all actives have a fitted effect of over 30% in size
MARV entry inh – Marburg virus entry inhibition; Marburg virus pseudotyped entry inhibition, cell reporter; AID 540276; 300,000 compounds, 1.8% hits; Potency, µM (doses to about 37.8 µM), usual class: inhibitors; calls by dose curve; tested in HEK293 cells
FMDV antiviral – antivirals against foot and mouth disease virus; Potency, µM (top dose mostly 57.9 µM), actives largely listed as inhibitors; 410,000 compounds, 1.2% hits; FMDV antiviral cell-based qHTS; calls by dose curve; tested in HEK293T cells; further: read-out not given here; nearly all actives have a fitted effect of over 45% in size
LASV entry inh – blocks Lassa virus binding to or entry into cells; Lassa virus pseudotype entry inhibition, cell reporter; 300,000 compounds, 1.2% hits; Potency, µM (doses to about 37.9 µM), most hits filed as inhibitors; AID 540256; calls by dose curve; tested in HEK293 cells; further: nearly all actives have a fitted effect of over 50% in size
HCMV antiviral – human cytomegalovirus inhibition; HFF cells, HCMV-luciferase reporter, 72 h; active compounds read low; activity change, negative = inhibition, % at 57.5 µM; 410,000 compounds, 4.5% hits; in the data active means activity change below about -60%; inconclusive means no clear call, values can overlap the other calls; inactive means above about -39%
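Screen run at 2 compound doses on HFFs infected with reporter HCMV, MOI 1 PFU/cell. Luciferase activity from cell lysates at 72 h post infection gave inhibition relative to buffer-only and Salinomycin wells.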
Vaccinia mCherry – vaccinia inhibition (mCherry reporter). Vaccinia virus mCherry reporter infection, fluorescence. Potency, µM (highest dose often 36.5 µM), usual class: inhibitors. 310,000 compounds, 0.63% hits. AID 720579; calls by dose curve; tested in A549 cells; further: nearly all actives have a fitted effect of over 35% in size
Numbers stand for hits; i = inactive; ? = inconclusive; nt = no result shown.

SMILES	VACV Venus inh	MARV entry inh	FMDV antiviral	LASV entry inh	HCMV antiviral	Vaccinia mCherry
COc1cccc(C2CC(c3ccc(Br)cc3)=NN2C(=O)c2ccncc2)c1OC (stereo not given)	?	?	?	?	i	14µM
COc1cc(=O)n2c(c1C(=O)NCc1ccco1)CCN(Cc1ccc(F)cc1Cl)CC2	i	nt	i	nt	nt	i
CC(Sc1ccc(S(=O)(=O)N2CCOCC2)cn1)c1ccccc1Cl (stereo not given)	i	?	i	8.9µM	i	i
CCC(OC(=O)c1ccc(S(C)(=O)=O)c([N+](=O)[O-])c1)C(=O)NC1C2CC3CC(C2)CC1C3 (stereo not given)	nt	nt	40µM	nt	-95	nt
COc1ccc(S(=O)(=O)Nc2ccc3c(c2)N(C(C)=O)CCC3)cc1OC	i	i	i	i	i	i
COc1ccc(C2N=C(Nc3nc4ccccc4o3)NC3=C2C(=O)CC(C)(C)C3)cc1 (stereo not given)	?	nt	nt	nt	nt	i
OB(O)c1ccc(Cl)s1	i	nt	nt	nt	nt	i
COC(=O)c1cc2ccccc2c([N+](=O)[O-])c1O	i	i	i	i	i	i
O=C(NC(=S)Nc1cccc(NC(=S)NC(=O)c2ccco2)n1)c1ccco1	i	i	i	i	-115.6	i
CCOCCCn1c(=N)c(C(=O)NCC2CCCO2)cc2c(=O)n3cccc(C)c3nc21 (stereo not given)	i	?	i	i	-67.1	i
N#Cc1ccc(CSc2nnc(-c3ccccn3)n2-c2ccccc2)cc1	i	?	i	?	i	nt
COc1cc(CNC(=O)c2sc3ncccc3c2-n2cccc2)cc(OC)c1OC	i	nt	i	?	i	i
Cc1ccc(C)n1-c1nnc(N2CCC(C(=O)Nc3ccccc3Br)CC2)s1	i	i	?	i	i	i
COC(=O)c1cc(NC(=O)C2CC2)cc(C(=O)OC)c1	nt	i	i	i	i	nt
Cc1ccc(-c2cc(C(=O)N/N=C/c3c(C)nn(-c4ccccc4)c3C)n[nH]2)s1	nt	?	?	8.2µM	-92	nt
CN=c1scc(-c2ccc([N+](=O)[O-])cc2)n1/N=C/c1ccco1	i	i	i	i	-87	i
COc1cccc(C(=O)N2CCCC(c3nc(-c4cccs4)no3)C2)c1 (stereo not given)	nt	i	i	i	-103	nt
O=C(NCc1ccccc1F)Nc1nnc([C@@H]2C[C@H](O)[C@@H](CO)O2)s1	i	nt	i	nt	i	i
CCN(CC)S(=O)(=O)c1ccc(NCCCn2ccnc2)c([N+](=O)[O-])c1	i	?	i	i	-62.2	i
O=c1cc(-c2ccccc2)nc2cc(-c3ccc(F)cc3)[nH]n12	?	?	i	?	i	i
CCC(=O)NC(/C=C/c1ccccc1)c1cc([N+](=O)[O-])c2cccnc2c1O (stereo not given)	nt	nt	nt	nt	i	nt
Cc1ccc(S(=O)(=O)N(C)C)cc1-n1c(SCC(=O)Nc2ccccc2)nc2ccccc2c1=O	i	?	i	?	-72	i
CCc1ccccc1N1C(=O)N(Cc2ccccc2C)c2ccccc2S1(=O)=O	?	nt	i	?	-105.3	?
CC1CC(C)CN(CC(O)COCCOc2ccc(Br)cc2)C1 (stereo not given)	i	13µM	i	?	i	i
O=C(N/N=C/c1ccncc1)c1ccc(OCc2ccccc2)cc1	nt	nt	i	nt	-62	nt
SMILES	VACV Venus inh	MARV entry inh	FMDV antiviral	LASV entry inh	HCMV antiviral	Vaccinia mCherry
COc1cc(=O)n2c(c1C(=O)NCc1ccco1)CCN(C(=O)c1ccccc1-c1ncc[nH]1)CC2	i	nt	i	nt	nt	i
CCO[C@H]1OC(C(=O)NCc2ccccc2)=C[C@@H](c2ccc3c(c2)OCO3)[C@@H]1CCCO	i	nt	i	nt	-68	i
Cc1cccc(C(=O)NC2CC3CCCC(C2)N3S(=O)(=O)c2ccccc2)c1 (stereo not given)	i	?	nt	13µM	i	?
O=C(c1ccc(S(=O)(=O)N2CCc3ccccc3C2)cc1)N1CCCCC1	nt	nt	i	nt	-62	nt
Cc1cccc(C)c1NC(=O)CNC(=O)c1ccc(S(=O)(=O)NCc2ccco2)cc1	nt	nt	i	nt	i	nt
FC(F)(F)c1cccc(N2CCN(Cc3nnc(-c4ccc5c(c4)OCO5)o3)CC2)c1	i	i	i	i	i	i
COc1cc(C)cc(C(=O)C=Cc2ccccc2)c1O	i	?	32µM	i	i	i
Cc1nnc2n1N=CC=C(c1ccccc1)S2	nt	?	?	?	-99	nt
CCC(C)NCCC(=O)Nc1ccc(Cl)c(S(=O)(=O)Nc2ccc(Cl)cc2)c1 (stereo not given)	i	11µM	i	i	i	i
CC(C)N1C(=O)/C(=C/c2nc3ccccc3c(=O)n2-c2ccccc2)c2ccccc21	i	?	28µM	10µM	-105	i
Cc1ncc(CN2CCC(C(=O)Nc3ccc(-n4cccn4)cc3)CC2)s1	i	i	i	i	i	i
Cc1ccccc1S(=O)Cc1ccc(C(=O)N2CCN(c3cccc(C)c3C)CC2)o1 (stereo not given)	i	nt	i	?	-84	i
Cc1ccc(-c2cn(CCN)c(=O)cn2)cc1	nt	nt	nt	nt	i	nt
O=C(OCc1ccc(F)cc1)c1cccnc1Cl	i	i	i	i	-60.4	i
C=CCn1c(SCC(=O)Nc2cccnc2Cl)nnc1-c1ccc(Cl)cc1	i	i	?	i	i	i
COc1ccc(CCNC(=O)C(=O)NCC(c2cccs2)S(=O)(=O)c2ccc(C)cc2)cc1 (stereo not given)	i	nt	20µM	?	i	i
COc1ccc(NC(=O)c2ccc3c(c2)CCN3S(=O)(=O)c2ccc(C)cc2)cc1Cl	i	i	i	i	i	i
O=[N+]([O-])c1ccc(S(=O)(=O)CC(CN2CCCCC2)N2CCCCC2)cc1 (stereo not given)	nt	4.61µM	17.8µM	5.17µM	i	nt
CN(C(=O)c1ccccc1F)C(c1ccccc1)c1ccccc1	i	?	i	11.2µM	i	i
CNC(=O)c1ccc2nc(-c3cccc(C)c3)c(-c3cccc(C)c3)nc2c1	i	nt	nt	nt	nt	i
COc1cccc(CNC(=O)c2c(OC)cc(=O)n3c2CCN(C(=O)C2CC24CCCC4)CC3)c1 (stereo not given)	i	nt	i	nt	nt	i
CCOC(=O)NN=C1C[C@@H](O)[C@@H](O)[C@@H]2[C@H]3C(=O)N(C[C@@H]4CCCO4)C(=O)[C@@H]3CC[C@H]12	nt	i	nt	nt	nt	nt
COc1cc2ncnc(NCc3ccc(Cl)cc3)c2cc1OC	nt	nt	i	nt	-78	nt
Cc1ccc(OCC(=O)Nc2cc(-c3nc4cc(Cl)ccc4o3)ccc2C)c(C)c1	i	nt	nt	nt	nt	i
Cc1cc(C(=O)N/N=C\c2cc(C(C)(C)C)ccc2O)n[nH]1	nt	nt	i	nt	nt	nt
SMILES	VACV Venus inh	MARV entry inh	FMDV antiviral	LASV entry inh	HCMV antiviral	Vaccinia mCherry
COc1ccccc1NCC(O)Cn1c2ccccc2c2ccccc21 (stereo not given)	nt	i	?	?	i	nt
COc1ccc(NC(=O)c2cc(OCCCN(C)C)nn2Cc2ccccc2)cc1	nt	nt	i	nt	nt	nt
COc1ccc(C(=O)/C=C/c2ccc(N3CCCCC3)c([N+](=O)[O-])c2)c(OC)c1	?	i	?	?	i	11µM
CCN1CCN(C2=C(NS(=O)(=O)c3ccc(Br)cc3)C(=O)c3ccccc3C2=O)CC1	nt	nt	i	nt	-112	nt
CCN1C(=O)/C(=C/c2ccc3c(c2)CCN3CCCCl)C(=O)NC1=S	i	i	?	i	i	i
Cc1cc(C)n(CCC(=O)N/N=C/c2ccc(O)cc2)n1	i	i	i	i	i	i
COc1ccc(C(C)NC(=S)NC2CCCC2)cc1OC (stereo not given)	i	i	i	i	i	i
CC(=O)OC[C@H]1O[C@@H](ON=C[C@@H](C)[C@H](OCc2ccccc2)C(C)C)[C@@H](OC(C)=O)[C@@H](OC(C)=O)[C@@H]1OC(C)=O	nt	?	nt	i	nt	nt
Cc1nc2c(Br)cc(Br)cc2c(=O)n1-c1ccccc1NC1OCC(O)C(O)C1O (stereo not given)	i	?	i	i	-77.4	i
